Shown are actives, neighbours in structure and some others; about 2.5% of the full set was active somewhere.
Bim-Mcl-1 = human Bim-Mcl-1 interaction inhibition; Q07820; Bead-based flow cytometry, Bim peptide-Mcl-1 binding; inhibition, % at 10 µM; 0.1% of 190,000 active; in the data active means inhibition above about 40%
14-3-3 Bad inh = disrupts binding of bovine 14-3-3 zeta to phospho-Bad peptide; P63103; TR-FRET 14-3-3zeta/Dy647-pBad peptide displacement, 1 h; inhibition, % at 21.7 µM; 0.71% of 220,000 active;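 active means inhibition above about 70%, limit read from the data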
Target sequence (P63103 whole entry, looked up): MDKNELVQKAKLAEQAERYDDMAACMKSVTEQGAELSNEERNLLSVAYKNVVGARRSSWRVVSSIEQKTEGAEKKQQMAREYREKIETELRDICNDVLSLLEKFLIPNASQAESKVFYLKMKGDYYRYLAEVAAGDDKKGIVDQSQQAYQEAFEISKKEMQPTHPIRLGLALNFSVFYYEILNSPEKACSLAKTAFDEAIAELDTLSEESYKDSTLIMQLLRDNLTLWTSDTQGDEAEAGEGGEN
Mcl1 Bid PPI = Mcl-1/Bid interaction inhibition. inhibition, % at 21.7 µM. TR-FRET Mcl-1/Bid-Dy647 peptide binding, 1536-well. 0.97% of 220,000 active. AID 1021;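 active means compounds that cut the binding signal by more than half at the single screening dose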;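 further: His-tagged Mcl-1 with europium anti-His antibody binding Bid BH3 peptide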
MCL1-BIM inh = disrupts human MCL1 binding to BIM-BH3 peptide; 0.68% of 320,000 active; GST-MCL1 / FITC-Bim-BH3 fluorescence polarization; inhibition, % at 10.9 µM; AID 2057;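 active means inhibition above the mean inhibition of all tested compounds plus 3 SD, set per campaign, cut at about 40% in these data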;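 further: higher means more loss of mP so more displacement of Bim peptide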
Mcl1 Noxa PPI = disrupts binding of human Mcl-1 to Noxa peptide. Q07820. TR-FRET Mcl-1/Noxa peptide binding, 2 h. inhibition, % at 21.7 µM. 1.5% of 220,000 active. AID 1022;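 active means compounds that cut the protein-peptide binding signal by more than 50% relative to plate controls in a single-dose test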;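 further: His-tagged Mcl-1 with rhodamine Noxa BH3 peptide and terbium anti-His antibody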
Each line names hits and unclear results; the compound was inactive in the other large screens; [ ] = another dose, or the depositor's remark.

Cc1ccc2c(c1)c(N=Nc1ccc([N+](=O)[O-])cc1)c(O)n2C	none (no result: Bim-Mcl-1, 14-3-3 Bad inh, Mcl1 Bid PPI, Mcl1 Noxa PPI)
O=C(CSc1nccc(=O)[nH]1)c1ccccc1Br	Mcl1 Bid PPI 71
COc1ccc2c(c1)O[C@H](c1ccc3c(c1)OCO3)[C@@H](OC(=O)Nc1cc(OC)c(OC)c(OC)c1)C2=O	14-3-3 Bad inh 80.6[fluorescence artefact?]
Cc1cc(C)n(CCCNC(=O)Cn2nnnc2CN2C[C@@H](C)O[C@@H](C)C2)n1	none (no result: Bim-Mcl-1, 14-3-3 Bad inh, Mcl1 Bid PPI, Mcl1 Noxa PPI)
CN1/C(=C/C2CC(=O)N(c3cccc4ccccc34)C2=O)C(C)(C)c2ccccc21 (stereo not given)	Mcl1 Noxa PPI 54
CC(C)Oc1ccc(C2CNC(=O)C2)cc1 (stereo not given)	none
COc1cc(OC)cc(-c2c(-c3ccc(F)cc3)c3cc(-c4cccc5[nH]ccc45)ccc3n2C)c1	none (no result: Bim-Mcl-1, 14-3-3 Bad inh, Mcl1 Bid PPI, Mcl1 Noxa PPI)
O=C(C(c1ccccc1)c1ccccc1)N1CCN(Cc2ccncc2)CC1	14-3-3 Bad inh 75.5
COc1ccccc1-c1nc(SCC(=O)NCC2CCCO2)c2c(=O)n(C)c(=O)n(C)c2n1 (stereo not given)	none
O=C(c1cccc(S(=O)(=O)N2CCc3ccccc3C2)c1)N1CCN(c2ccc(O)cc2)CC1	Mcl1 Noxa PPI 57
Nc1ccccc1N=c1ssnc1Cl	Mcl1 Noxa PPI 54 (no result: MCL1-BIM inh)
COc1cccc(N2CCN(C3C4CC5CC(C4)CC3C5)CC2)c1 (stereo not given)	14-3-3 Bad inh 87.8
c1ccc(COc2ccccc2CNC23CC4CC(CC(C4)C2)C3)cc1	none
CC1(C)CC(=O)C(N=Nc2cc(Cl)c(Cl)c(Cl)c2)=C(O)C1	Bim-Mcl-1 42
N#CC1=C(N)C(C#N)(C#N)C2(CCC3(CC2)OCCO3)C2CC3(CC=C12)OCCO3 (stereo not given)	none
c1ccc(-c2cc(-c3nn4c(-c5ccco5)nnc4s3)c3ccccc3n2)cc1	Mcl1 Noxa PPI 50.8
COc1ccc(NC(=O)C(=O)NCCN2CCN(C(=O)c3cccs3)CC2)cc1	Mcl1 Noxa PPI 62
CC(OC(=O)c1ccc2c(c1)C(=O)N(Cc1ccncc1)C2=O)C(=O)Nc1cccc(Cl)c1Cl (stereo not given)	Mcl1 Bid PPI 64
O=C1CCCN1CCCNCC(=O)N1c2ccccc2Sc2ccccc21	14-3-3 Bad inh 78.9, Mcl1 Bid PPI 51.4
Cc1ccc(-c2cc(C(=O)Nc3nccs3)c3ccccc3n2)c(C)c1	none
COc1ccc(-c2nc(-n3c(C)c(C(C)=O)c(C(C)=O)c3C)sc2C)cc1	Mcl1 Bid PPI 98
CCc1ccccc1NC(=O)c1cccc(NC(=O)/C=C/c2ccco2)c1	none
COc1ccc(CN2CCN(c3ccccn3)CC2)cc1OCc1ccccc1	14-3-3 Bad inh 70
COC(=O)c1ccccc1NC(=O)c1ccc(COc2ccc3c(c2)CCC3)cc1	Mcl1 Bid PPI 57.8
Cc1ccc(OCCN2CCN(CC(O)Cn3c4ccccc4c4ccccc43)CC2)cc1 (stereo not given)	Mcl1 Bid PPI 66
O=C(CSc1nc2ccccc2c(=O)n1-c1ccccc1)N/N=C/C=C/c1ccccc1[N+](=O)[O-]	none
Oc1ccc(C=Nc2ccc3ncccc3c2)c(O)c1	none
CCOc1cc(N2CCOCC2)c(OCC)cc1NC(=O)c1cc(-c2ccco2)nc2ccccc12	Mcl1 Bid PPI 78
COc1ccc(Cn2c(-c3ccc(OC)c(O)c3)nc3ccccc32)cc1O	none
CCN(CC)CC1C(=O)N(c2ccc(OC)cc2)C1c1ccccc1 (stereo not given)	none (no result: Bim-Mcl-1, 14-3-3 Bad inh, Mcl1 Bid PPI, Mcl1 Noxa PPI)
COc1cc(Br)c(Br)cc1N	none (no result: Bim-Mcl-1)
CC1OC23CCCCC2C(C#N)(C(=N)O3)C1(C#N)C#N (stereo not given)	none
Cn1c(N)c(C(=O)Nc2ccccc2F)sc1=S	none (no result: Bim-Mcl-1)
O=C1NC(=O)/C(=C/c2ccccc2Oc2ccc(Cl)cc2)S1	none
CCCC(c1nnnn1C1CCCC1)N1CCN(c2ccccc2F)CC1 (stereo not given)	14-3-3 Bad inh 81.5
O=C(Nc1ccc(Cl)cc1)c1ccco1	none (no result: Bim-Mcl-1, 14-3-3 Bad inh, Mcl1 Bid PPI, Mcl1 Noxa PPI)
CC1CCCC(NC(=O)C2CCC(CNc3c(N4CCCC4)c(=O)c3=O)CC2)C1C (stereo not given)	none (no result: Bim-Mcl-1)
COc1ccc(C2C(C(C)=O)=C(O)C(=O)N2c2cccnc2)cc1OC (stereo not given)	none
Cc1ccc(-c2nc3ccccc3nc2NN)cc1	none (no result: Bim-Mcl-1)
C=CCNCCOCCOc1ccc(C)cc1[N+](=O)[O-]	14-3-3 Bad inh 75
O=C1/C(=C/c2ccc(O)c(O)c2)Oc2cc(O)ccc21	Mcl1 Noxa PPI 75 (no result: Bim-Mcl-1)
Cn1c2ccccc2c(=O)c2c(=O)n(C3CCCCCC3)c(C3CCCCC3)nc21	14-3-3 Bad inh 87, Mcl1 Bid PPI 89 (no result: MCL1-BIM inh)

Screening data deposited in PubChem by several laboratories.
